The panel holds about 79,000 compounds, 15% with a hit somewhere; the sample as a whole holds those more often. Active and inactive are the calls of the source. No stated cut-off is given here; in the data, active means growth inhibition above about 70%; inactive means the rest.

One test is described as follows: NCI Yeast Anticancer Drug Screen. Data for the mec2-1 strain (AID 157). Particulars: S. cerevisiae mec2-1 strain, at 50.0 µM, stronger effect = higher value. The procedure, abridged:
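Vehicle-treated cultures served as reference for growth inhibition of compound-exposed mec2-1 yeast.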
Turning to `CCN(CC)CCNc1cc(C)nc(/N=C(\N)Nc2ccc(Cl)cc2)n1`, the growth inhibition is 1.05% (inactive).

For the compound `O=C(O)c1cc2c([nH]1)-c1cccnc1C(=O)C2=O`, the growth inhibition is -11.3% (inactive).

Take `CC1c2ccccc2-c2ccccc2N1C(=O)c1cccc(C(=O)N2c3ccccc3-c3ccccc3C2C)n1` (stereo not drawn): the growth inhibition is 11.6% (inactive).

Turning to `O=C(O)C12CCCCC1CCCC2` (stereo not drawn), the growth inhibition is 31.2% (inactive).

On to `N#CC1(Cc2ccccc2[N+](=O)[O-])c2ccccc2C2C(N1C(=O)c1ccccc1)C2(Cl)Cl` (stereo not drawn), for which the growth inhibition is 23.7% (inactive).

For the compound `CCn1nnc2c(C(N)=O)ncn2c1=O`, the growth inhibition is -38.7% (inactive).

On to `O=C(/C=C/c1ccccc1)NCC(O)CO` (stereo not drawn), for which the growth inhibition is -2.95% (inactive).

Consider `CN(C)CCCOc1nc2c(c(=O)n(C)c(=O)n2C)n1C` (tested in a mixture with another compound), for which the growth inhibition is 8.9% (inactive).

For `COc1cc2cccc(N=Cc3cccc(OC)c3OC(C)C)c2cc1OC`, the growth inhibition is -13.2% (inactive).

On to `O=C(Cc1ccccc1)NC(=O)Nc1ccccc1`, for which the growth inhibition was -10.2% (inactive).

As to `COC(=O)c1cc(=O)c2ccc(Cl)cc2[nH]1`, the growth inhibition was 4.05% (inactive).

For the compound `COc1ccc(SC(N(C)C)=[N+](C)C)cc1`, the growth inhibition is 1.1% (inactive).

On to `CCN(CC)CCNc1cc(OC)c(N)c2cccnc12`, for which the growth inhibition is 19.9% (inactive).

As to `Cc1cc(C)nc(NS(=O)(=O)c2ccc(NC(=O)c3cccc4c(Nc5ccc(S(=O)(=O)N=C(N)N)cc5)c5ccc(Cl)cc5nc34)cc2)n1`, the growth inhibition is 23.3% (inactive).

As for `CN(N)c1cc(=O)n(C)c(=O)n1C`, the growth inhibition is -1.2% (inactive).

In the case of `C=C(Cl)CSC(C)(C)C`, the growth inhibition was 5.8% (inactive).

As for `CCCCc1ccc(Nc2nc(OC)c3ncn(C4CC(O)C(CO)O4)c3n2)cc1` (stereo not drawn), the growth inhibition is 90.2% (active).

Consider `c1ccc(CNCCCNCCCCNCCCNCc2ccccc2)cc1`, for which the growth inhibition was -5.5% (inactive).

With `OC1CCC(C2C3CCCCC3C3CCCCC3C2C2CCC(O)CC2)CC1` (stereo not drawn), the growth inhibition was 98.5% (active).

For `CC(=O)Nc1ccc(S(=O)(=O)O)nc1`, the growth inhibition was 5.15% (inactive).

As for `CC1=C(C(=O)NCc2ccccc2)C(/C=C/c2ccccc2)C(C(=O)NCc2ccccc2)=C(C)N1`, the growth inhibition is 16.1% (inactive).

With `CCc1ccc(-c2c(-c3ccccc3)c(-c3ccccc3)c(-c3ccccc3)c(-c3ccccc3)c2-c2ccccc2)cc1`, the growth inhibition is 6.3% (inactive).

In the case of `O=C/C(=C1/C=Cc2cc([N+](=O)[O-])ccc2S1)c1ccccc1`, the growth inhibition is -18.8% (inactive).

The nature of a further test: NCI Yeast Anticancer Drug Screen. Data for the sgs1 mgt1 strain (AID 161).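 Further: 0% = growth of cultures given vehicle only.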 Particulars: S. cerevisiae sgs1 mgt1 strain, at 50.0 µM, stronger effect = higher value. The procedure, abridged: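 Test agents were incubated with a DNA-repair-mutant yeast strain. Growth was then read and compared against vehicle-treated controls.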
In the case of `c1ccc(-c2c3ccccc3cc3c2ccc2ccccc23)cc1`, the growth inhibition is -3.95% (inactive).

As for `CCCCCCC(C)(C)NC(N)=O`, the growth inhibition is -4.5% (inactive).

Regarding `Cc1ncc(N)nc1C`, the growth inhibition is -26.5% (inactive).

With `CC(=O)OCc1ccc(C)cc1`, the growth inhibition was -12.7% (inactive).

For the compound `O=C(O)CCc1ccccc1CC(=O)O`, the growth inhibition is -10.8% (inactive).

For `CC(=O)O[C@H]1C[C@]2(C)C(CCC3O[C@@]32C)[C@@]2(CC(c3ccoc3)OC2O)[C@@H]1C` (stereo partly drawn), the growth inhibition was -29.9% (inactive).

Turning to `CC1=C(CC2C(=O)N(c3ccccc3)S(=O)(=O)NC2C)C(=O)N(c2ccccc2)S(=O)(=O)N1C` (stereo not drawn), the growth inhibition is -14% (inactive).

As to `O/N=C1/C(=C/c2ccc(F)cc2)CCCC1C(NO)c1ccc(F)cc1` (stereo not drawn), the growth inhibition was -8.05% (inactive).

Turning to `COC(=O)N/N=C/c1oc(-c2ccccc2)c(-c2ccccc2)c1[N+](=O)[O-]`, the growth inhibition was 16.5% (inactive).

`COc1ccc(C2C3=C(CC(C)(C)CC3=O)Oc3cc4c(cc32)OCO4)cc1` (stereo not drawn): the growth inhibition is -25% (inactive).

On to `CN(C)NC(=O)Nc1cccc2ccccc12`, for which the growth inhibition is -6.15% (inactive).

`CC(C)(C)OC(=O)C1CCC/C1=N/Nc1ccc([N+](=O)[O-])cc1[N+](=O)[O-]` (stereo not drawn): the growth inhibition was 10.3% (inactive).

On to `CC(C)CCCC(C)CCCl` (stereo not drawn), for which the growth inhibition is -5.85% (inactive).

`NC(=O)N/N=C(\Cc1nc2ccc(Cl)cc2[nH]c1=O)C(=O)Nc1ccc(Cl)cc1Cl`: the growth inhibition was 7.2% (inactive).

Consider `Cc1[nH]n(C(=N)N)c(=O)c1CCO`, for which the growth inhibition was -18.6% (inactive).

Take `CC(=O)OCC1OC(n2cnc([N+](=O)[O-])c2Br)C(OC(C)=O)C1OC(C)=O` (stereo not drawn): the growth inhibition was 18.8% (inactive).

For the compound `CCCCCCCC(CC#N)(CCCCC)CCCCCC` (stereo not drawn), the growth inhibition was 11.9% (inactive).

With `CCN(CC)CCNc1cc(C)nc(/N=C(\N)Nc2ccc(Cl)cc2)n1`, the growth inhibition was 18.1% (inactive).

As for `O=C(O)c1cc2c([nH]1)-c1cccnc1C(=O)C2=O`, the growth inhibition is -15.8% (inactive).

Turning to `CC1c2ccccc2-c2ccccc2N1C(=O)c1cccc(C(=O)N2c3ccccc3-c3ccccc3C2C)n1` (stereo not drawn), the growth inhibition is -6.75% (inactive).

Regarding `O=C(O)C12CCCCC1CCCC2` (stereo not drawn), the growth inhibition was -6.25% (inactive).

In the case of `N#CC1(Cc2ccccc2[N+](=O)[O-])c2ccccc2C2C(N1C(=O)c1ccccc1)C2(Cl)Cl` (stereo not drawn), the growth inhibition is 9.7% (inactive).

With `CCn1nnc2c(C(N)=O)ncn2c1=O`, the growth inhibition is -44.1% (inactive).

As for `O=C(/C=C/c1ccccc1)NCC(O)CO` (stereo not drawn), the growth inhibition is -3.65% (inactive).

As for `CN(C)CCCOc1nc2c(c(=O)n(C)c(=O)n2C)n1C` (tested in a mixture with another compound), the growth inhibition was -19.9% (inactive).

For the compound `COc1cc2cccc(N=Cc3cccc(OC)c3OC(C)C)c2cc1OC`, the growth inhibition was 11.6% (inactive).

With `O=C(Cc1ccccc1)NC(=O)Nc1ccccc1`, the growth inhibition is -8.4% (inactive).

As to `COC(=O)c1cc(=O)c2ccc(Cl)cc2[nH]1`, the growth inhibition is -10.9% (inactive).

For `COc1ccc(SC(N(C)C)=[N+](C)C)cc1`, the growth inhibition was 7.1% (inactive).

`CCN(CC)CCNc1cc(OC)c(N)c2cccnc12`: the growth inhibition is -2.7% (inactive).

Consider `Cc1cc(C)nc(NS(=O)(=O)c2ccc(NC(=O)c3cccc4c(Nc5ccc(S(=O)(=O)N=C(N)N)cc5)c5ccc(Cl)cc5nc34)cc2)n1`, for which the growth inhibition was 27.2% (inactive).

For `CN(N)c1cc(=O)n(C)c(=O)n1C`, the growth inhibition is -10.7% (inactive).

Take `C=C(Cl)CSC(C)(C)C`: the growth inhibition is -6.7% (inactive).

Regarding `CCCCc1ccc(Nc2nc(OC)c3ncn(C4CC(O)C(CO)O4)c3n2)cc1` (stereo not drawn), the growth inhibition was 67.2% (inactive).

In the case of `c1ccc(CNCCCNCCCCNCCCNCc2ccccc2)cc1`, the growth inhibition was 9.4% (inactive).

On to `OC1CCC(C2C3CCCCC3C3CCCCC3C2C2CCC(O)CC2)CC1` (stereo not drawn), for which the growth inhibition was 92.5% (active).

For `CC(=O)Nc1ccc(S(=O)(=O)O)nc1`, the growth inhibition was -6.8% (inactive).

Regarding `CC1=C(C(=O)NCc2ccccc2)C(/C=C/c2ccccc2)C(C(=O)NCc2ccccc2)=C(C)N1`, the growth inhibition is 23.7% (inactive).

In the case of `CCc1ccc(-c2c(-c3ccccc3)c(-c3ccccc3)c(-c3ccccc3)c(-c3ccccc3)c2-c2ccccc2)cc1`, the growth inhibition was 21.9% (inactive).

For `O=C/C(=C1/C=Cc2cc([N+](=O)[O-])ccc2S1)c1ccccc1`, the growth inhibition is -11% (inactive).
